# High-throughput results: PubChem, National Center for Advancing Translational Sciences (NCATS)
# HTT cytoprotect: Huntington cell model cytoprotection by ATP luminescence; PC12 HTT-Q103 induced, cytoprotection, ATP luminescence, 40 h; Potency, µM (series often up to 56.4 µM), hits mostly activators; 230,000 tested, 0.14% active; AID 1471; note: nearly all actives have a fitted effect of over 45% in size
#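 Stable PC12 Q103-GFP cells in serum-supplemented, phenol red-free DMEM; induction by tebufenozide at 100 nM final; compound dose series; cell viability quantified luminescently from ATP.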
# HTT aggregate: inhibitors of mutant huntingtin aggregate formation in PC12 cells | PC12 HttQ103-GFP aggregates, Acumen cytometry, 40 h | Potency, µM (highest dose often 46.1 µM), most hits filed as inhibitors | 220,000 tested, 1.1% active | AID 1688; note: nearly all actives have a fitted effect of over 60% in size
#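 Compounds (qHTS titration) were added to PC12 cells expressing an ecdysone-driven HTT exon 1 Q103–GFP fusion after induction with 100 nM tebufenozide. Aggregate formation was measured as GFP objects in cell lysates.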
# HPGD inh: blocks human HPGD enzyme activity; P15428; purified HPGD, NADH fluorescence kinetic, PGE2 substrate; Potency, µM, usual class: inhibitors; 150,000 tested, 4.3% active; active = well fitted inhibition curve with a large enough effect, not every such curve was filed as active; inconclusive = small, poorly fitted or top-dose-only effect, or another doubt; inactive = no such curve, though single readings can be large or run the other way
# Target sequence (P15428 whole entry, looked up): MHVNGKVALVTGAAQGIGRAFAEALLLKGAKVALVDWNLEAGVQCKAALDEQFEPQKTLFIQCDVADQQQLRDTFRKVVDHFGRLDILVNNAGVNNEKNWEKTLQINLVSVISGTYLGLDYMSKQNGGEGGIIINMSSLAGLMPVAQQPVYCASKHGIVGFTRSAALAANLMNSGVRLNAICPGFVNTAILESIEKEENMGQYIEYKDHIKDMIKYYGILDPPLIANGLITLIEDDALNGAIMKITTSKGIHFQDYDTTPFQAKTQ
#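 NADH formation kinetics: reaction with 30 uM PGE2 and 1 mM NAD+ (final), 20 nM enzyme, Tris-HCl pH 8 with Tween 20, after 15 min compound preincubation at room temperature. Fluorescence change, last versus first of five reads.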
# ALDH1A1 block: ALDH1A1 (human) enzyme inhibition; P00352; Purified ALDH1A1, NADH fluorescence, propionaldehyde substrate; Potency, µM (doses to about 75.3 µM), usual class: inhibitors; 220,000 tested, 7.3% active; active = well fitted inhibition curve with a large enough effect, not every such curve was filed as active; inconclusive = small, poorly fitted or top-dose-only effect, or another doubt; inactive = no such curve, though single readings can be large or run the other way
# Target sequence (P00352 whole entry, looked up): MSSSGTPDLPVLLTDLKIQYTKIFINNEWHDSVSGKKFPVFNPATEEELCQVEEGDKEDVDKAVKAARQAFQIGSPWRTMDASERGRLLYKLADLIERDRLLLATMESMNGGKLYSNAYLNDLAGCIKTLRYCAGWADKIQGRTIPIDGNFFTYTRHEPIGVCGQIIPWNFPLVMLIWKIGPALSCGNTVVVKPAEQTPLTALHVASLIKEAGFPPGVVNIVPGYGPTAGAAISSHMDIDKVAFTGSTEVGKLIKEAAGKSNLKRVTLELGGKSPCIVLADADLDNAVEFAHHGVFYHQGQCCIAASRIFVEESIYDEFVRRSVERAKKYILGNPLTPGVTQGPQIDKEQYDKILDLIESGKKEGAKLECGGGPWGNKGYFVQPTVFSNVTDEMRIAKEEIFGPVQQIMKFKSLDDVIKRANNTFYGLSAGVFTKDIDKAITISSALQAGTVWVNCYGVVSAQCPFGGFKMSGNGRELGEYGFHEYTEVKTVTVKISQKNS
# LMNA splice mod: LMNA splicing modulation | Potency, µM (titrated, usually from 46.1 µM), actives largely listed as inhibitors | HeLa LMNA splicing GFP/RFP minigene ratio, 48 h | 200,000 tested, 0.01% active; active = well fitted inhibition curve with a large enough effect in the signal ratio, with a control signal flat, not every such curve was filed as active; inconclusive = small, poorly fitted or top-dose-only effect, or effect the other way, or a change in a side signal; the % refers to the signal ratio
#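 Read-out is the ratio of GFP to DsRed2 object intensity, acquired by 488 nm laser-scanning cytometry on HeLa lamin A-EGFP minigene reporter cells. Compound incubation 48 hrs at 37 °C in Opti-MEM with 2% FBS; DMSO 0.5% final.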
# Numbers stand for hits; i = inactive; ? = inconclusive; nt = not tested or not shown; ! = repeats disagree; [ ] = dose if it differs, or a comment. An excerpt weighted towards active compounds, which were near 8.8% of everything screened. Unless noted, calls come from the whole dose curve; as a rule, active = well fitted curve in the direction sought with a large enough effect; inconclusive = small, poorly fitted or top-dose-only effect, or another doubt; inactive = no such curve, though single readings can be large; an effect the other way counts as inactive or inconclusive.
SMILES,HTT cytoprotect,HTT aggregate,HPGD inh,ALDH1A1 block,LMNA splice mod
COc1ccc(C2C(C#N)=C(N)OC(C(C)(C)C)=C2C#N)cc1OC (configuration not stated),i,?,?,?,i
CCc1ccc(NC(=O)Cn2cnc3c(=O)n(C)c(=O)n(C)c32)cc1,i,i,nt,i,nt
Cc1ccc(C(O)(C(=O)NN(C(=O)c2ccccc2)c2ccccc2)c2ccc(C)cc2)cc1,i[1.9 µM],i,i,i,i
C[C@@H](C1=C(CCN(C)C)Cc2ccccc21)c1ccccn1,i,nt,i,i,nt
O=C(CCSCc1cccc(Cl)c1)NC1CCCC1,i[10 µM],i,14µM,i,i
COc1ccccc1N1CCN(C(=O)c2oc3ccc(F)cc3c2C)CC1,i[10 µM],11µM,i,i,?
Cc1cc(NC(=O)c2cc([N+](=O)[O-])cc([N+](=O)[O-])c2C)no1,nt,nt,nt,i,nt
COc1ccc(C(=O)NC2CCN(C(=O)Nc3ccccc3Cl)CC2)cc1,i,i,nt,i,nt
O=C1C=C[C@@H](O)[C@H]2[C@@H]3C(=O)N(C[C@@H]4CCCO4)C(=O)[C@@H]3CC[C@H]12,i[10 µM],nt,nt,?,nt
Brc1nc(Br)n(Cc2ccccc2)n1,i,i,nt,i,?
Cc1cc(NS(=O)(=O)c2ccc(NC(=O)c3cc(-c4cccnc4)nc4ccc(Cl)cc34)cc2)no1,i,i,14.1µM,i,i
COc1cccc(S(=O)(=O)NCc2ccc(C(=O)NCc3ccco3)cc2)c1,i,?,i,14µM,i
CC(C#N)On1c(SC(C)C#N)nc2ccccc2c1=O (configuration not stated),i[0.074 µM],i,i,16µM,i
O=c1c2cn[nH]c2nc(SCc2cc(=O)n3cc(Br)ccc3n2)n1-c1ccc(Br)cc1,i,i,nt,i,nt
O=C(Cc1ccccc1)N/N=C/c1cc(Br)cc(Cl)c1O,nt,?,nt,i,nt
CCOC(=O)c1c(NC(=O)c2cccs2)sc2c1CC(C)(C)OC2,i[0.074 µM],i,?,?,?
Cc1[nH]c2ccccc2c1NC(=O)CN1CCN(Cc2ccc3c(c2)OCO3)CC1,i[0.074 µM],i,i,i,i
O=C(CCS(=O)(=O)Cc1ccccc1)N1CCN(c2ccc([N+](=O)[O-])cc2)CC1,nt,i,nt,25µM,i
[N-]=[N+]=NCC1OC(n2cnc3c(=O)[nH]c(N)nc32)C(O)C1O (configuration not stated),nt,nt,i,i,i
CCn1ncc(Br)c1C(=O)Nc1nccs1,i[10 µM],i,25µM,i,i
Cc1ccc(S(=O)(=O)NNC(=S)Nc2ccccc2)cc1,i,i,11µM,7.5µM,i
CCOc1ccccc1N(C)C(=O)c1sc2nc3n(c(=O)c2c1C)CCCC3,nt,nt,nt,nt,i
CC(C)COP(=O)(CNC(=O)CN1C(=O)c2ccccc2S1(=O)=O)OCC(C)C,i[10 µM],i,i,i,i
COCc1ccc(CN2CCCC(CO)(Cc3cccc(Cl)c3)C2)o1 (configuration not stated),i[10 µM],i[9.22 µM],nt,8.9µM,i
O=C(OCc1nnc(-c2ccccc2)o1)c1cc([N+](=O)[O-])ccc1Cl,i,i,nt,i,?
SMILES,HTT cytoprotect,HTT aggregate,HPGD inh,ALDH1A1 block,LMNA splice mod
COC(=O)c1ccc(C(NC(=O)OCc2ccccc2)/C(C)=C/[C@@H](C)C(=O)N[C@@H](CO)Cc2ccccc2)cc1 (some centres not stated),i,nt,i,?,nt
Cc1ccc(S(=O)(=O)Nc2cc(C(C)C)c(O)cc2C)cc1,i,i,i,2µM,?
COC(=O)/C(=C/c1cn(C)c2ccccc12)[N+](=O)[O-],i[10 µM],i,3.5µM,1.8µM,i
O=C(/C=C/c1ccccc1Cl)Nc1ccc(-c2nnc3n2CCCCC3)cc1,?,i,4µM,i,i
Cc1cc(=O)[nH]c(-n2[nH]c(C)cc2=O)n1,i,i,i,i,i
Cn1cc(S(=O)(=O)c2cccc(Cl)c2)c(=O)c2cc(F)c(N3CCN(c4ccc(F)cc4)CC3)cc21,nt,nt,nt,nt,i
O=C1/C(=N/n2cnnc2)c2ccccc2N1Cc1ccccc1,i,i,i,0.0891µM,i
COc1ccc(CN2CCN(C(=O)C3CCC(CNS(=O)(=O)c4ccccc4)CC3)CC2)c(OC)c1OC (configuration not stated),nt,i,nt,14.1µM,nt
COc1cc(/C=N/NC(=O)c2sc(N)c(C#N)c2C)cc(Br)c1O,i,i,i,13µM,?
CCCn1c(C)nc2c(NCCN3CCCCC3)nc(C)nc21,i,nt,i,i,nt
COc1cccc(N2CCN(C(=O)c3cc4c(=O)n(Cc5ccco5)ccc4nc3C)CC2)c1,nt,nt,nt,nt,i
CCc1ccc2nc3n[nH]c(N)c3cc2c1,i,i,28µM,?,?
CC1Cc2nc(SCC(=O)NC3CCCCC3)n(C)c(=O)c2S1 (configuration not stated),i[1.9 µM],i,40µM,i,i
CCOc1ccc2nc(NS(=O)(=O)c3ccc4c(c3)n(C)c(=O)n4C)sc2c1,i,i,25µM,?,i
c1ccc2c(c1)CCN(c1ncnc3nc[nH]c13)C2,i[10 µM],i,i,i,?
O=c1[nH]c(-[n+]2ccccc2)c(/C=N/N=C(\[O-])c2ccccc2)s1,i[10 µM],i[9.22 µM],nt,nt,nt
COC(=O)c1ccc2c(=O)n(-c3ccccc3)c(SCN3C(=O)c4ccccc4C3=O)nc2c1,i[10 µM],i,i,12.6µM,?
c1cncc(-c2nnc(-c3cccnc3)nn2)c1,i[10 µM],?,8.9µM,11µM,?
COc1ccc(-c2cc(N3CCCC3)n3ncnc3n2)cc1,i,i,?,?,i
Cc1ccc(/C(C#N)=C\c2cn(C)c3ccccc23)cc1,i[1.9 µM],i,i,i,?
Cc1ccccc1NC(=O)c1c(C)[nH]c(=S)c(C#N)c1-c1ccco1,i[10 µM],i,i,i,i
CC(C)C1CC(CCNCc2ccc(N(C)C)cc2)(c2ccccc2)CCO1 (configuration not stated),i[10 µM],i,nt,20µM,i
Cc1nccn1-c1ccc(C=O)cc1,i[10 µM],i[9.22 µM],nt,20µM,i
O=C(COc1ncnc2ccccc12)NCc1ccco1,i,i,nt,i,nt
COc1ccc(C(=O)CSc2nnc(NC(=O)C3CC(=O)N(c4ccccc4C)C3)s2)cc1 (configuration not stated),i[10 µM],i,i,11µM,i
SMILES,HTT cytoprotect,HTT aggregate,HPGD inh,ALDH1A1 block,LMNA splice mod
COc1ccccc1CN1CCCC2(CCN(C(=O)c3c(C)noc3C)CC2)C1,i,nt,i,i,nt
C=CCN1C(=O)CN=C1Nc1cc(C)ccc1C,i[10 µM],i,i,3.5µM,i
COc1ccccc1NC(=O)c1ccc(-c2nn(C)c(=O)c3ccccc23)cc1,i[10 µM],i[9.22 µM],nt,i,?
Cc1csc(SCC(=O)NCc2cccc(Cl)c2)n1,i,i,nt,?,i
CSC1=C(C#N)C2(CCCCC2)C(C(=O)Nc2ccccc2)=C(C)N1,i,nt,nt,nt,nt
CC(=O)c1ccc(N/C=C\C(=O)c2ccc(C)cc2)cc1,i[10 µM],i,nt,i,i
CCCCCCOc1ccc(C2C(=O)N(C3CCCCC3)CC(=O)N2CCCC)cc1 (configuration not stated),nt,nt,nt,nt,i
Cc1cc(C)cc(-n2c(C)cc(/C=N/NC(=O)CSc3ncccn3)c2C)c1,i,i,i,28µM,?
CCC(=O)OCCNc1cc(Sc2nccn2C)c2nonc2c1[N+](=O)[O-],i[10 µM],7.08µM,?,i,?
COc1cccc(-c2cc(C(=O)NC3CCCC3)no2)c1,i,i,15.8µM,?,i
COc1ccc(OCCNC(=O)c2ccccc2OCC(=O)N2CCCCC2)cc1,i[10 µM],i,i,3.5µM,?
COc1ccc(C(=O)N/N=C/c2ccc(OC)c(OS(=O)(=O)c3ccccc3)c2)cc1,i[10 µM],i,i,10µM,?
